# This is a sample that favours compounds with a hit; in the whole collection about 9% have one here.
# 12-LOX inh: blocks human arachidonate 12S-lipoxygenase. P18054. purified 12hLO, xylenol orange hydroperoxide absorbance. Potency, µM (top dose mostly 108 µM), inactives show at the highest dose activity change, negative = inhibition, hits mostly inhibitors. 580,000 tested, 1.1% active. AID 1671190; further: on the % scale 0 is the no-effect control and ±100 the full control effect
#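 Hydroperoxide product was detected by ferrous iron/xylenol orange as the 573 to 405 nm absorbance ratio. Arachidonic acid at 40 uM (final) was turned over for 30 min at room temperature by 150 nM human 12hLO, pH 7.0 Hepes buffer, after 15 min compound preincubation.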
# HP1b chromo inh: inhibitors of HP1-beta chromodomain binding to methylated histone tails. P83916. AlphaScreen HP1-beta / biotin-H3K9me3 peptide binding. Potency, µM (doses to about 114 µM), inactives show top-dose activity change, negative = inhibition, usual class: inhibitors. 390,000 tested, 0.56% active. AID 540317; further: nearly all actives have a fitted effect of over 70% in size
#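 HP1-beta protein (50 nM final) preincubated 30 min at room temperature with biotinylated H3(1-18)K9me3 peptide (50 nM) in PBS pH 7.4, 0.01% Tween-20, then compound added for 30 min. AlphaScreen streptavidin donor/nickel chelate acceptor beads (10 ug/mL final), 30 min dark, luminescence read.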
# BAZ2B inh: blocks human BAZ2B; Q9UIF8; 360,000 tested, 4.4% active; Potency, µM (titrated, usually from 114 µM), for inactives: at the highest dose activity change, negative = inhibition, actives largely listed as inhibitors; AID 504333; AlphaScreen BAZ2B-H3K14Ac peptide displacement; further: on the % scale 0 is the no-effect control and ±100 the full control effect; nearly all actives have a fitted effect of over 60% in size
#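 Compounds, titrated to a top concentration of 110 uM, were incubated 30 min at room temperature with preformed BAZ2B/acetyl-K14 H3 peptide complex (50 nM each). Proximity signal was measured by AlphaScreen after 20 min with beads.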
# G9a block: inhibitors of human histone lysine methyltransferase G9a. Q96KQ7. G9a H3K9 monomethylation, AlphaScreen, 2 h. Potency, µM (doses to about 102 µM), inactives show at the highest dose activity, negative = inhibition, actives largely listed as inhibitors. 350,000 tested, 8.8% active; further: on the % scale 0 is the no-effect control and ±100 the full control effect; nearly all actives have a fitted effect of over 75% in size
#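 Methyltransferase reactions run at room temperature for 2 h (20 nM enzyme, 500 nM biotin-H3K9 peptide, 20 uM SAM) after a 15 min compound preincubation; product detected by AlphaScreen beads and anti-H3K9me1 antibody.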
# PLK1 PBD inh: blocks phosphopeptide binding to human PLK1 polo-box domain. P53350. Plk1 PBD binding of FITC phosphopeptide, fluorescence polarization. Potency, µM, without a hit: max response, negative = inhibition, actives largely listed as inhibitors. 360,000 tested, 2.8% active. AID 720504; further: series mostly up to about 57 µM; on the % scale 0 is the no-effect control and ±100 the full control effect; nearly all actives have a fitted effect of over 65% in size
# JMJD2A Tudor inh: inhibitors of human JMJD2A Tudor domain. O75164. AlphaScreen JMJD2A-Tudor / H3K4me3 peptide binding. Potency, µM (doses to about 114 µM), inactives show top-dose activity change, negative = inhibition, actives largely listed as inhibitors. 390,000 tested, 4.4% active; further: on the % scale 0 is the no-effect control and ±100 the full control effect; nearly all actives have a fitted effect of over 50% in size
# The depositor's hits bear a star; ? = inconclusive; / = no result shown; [ ] = remark or other dose. The call rests on the fitted dose curve; in most records, active means well fitted curve in the direction sought with a large enough effect; inconclusive means small, poorly fitted or top-dose-only effect, or another doubt; inactive means no such curve, though single readings can be large; an effect the other way counts as inactive or inconclusive. Potency means the concentration at half of the fitted maximal effect.
SMILES,12-LOX inh,HP1b chromo inh,BAZ2B inh,G9a block,PLK1 PBD inh,JMJD2A Tudor inh
c1ccc(-c2nnc(-c3ccccn3)s2)nc1,?,-15%,?,-117%[59 µM],21µM*,?
O=C(O)C1CCCCC1C(=O)Nc1cccc2ccccc12 (configuration not stated),-4%,13%,-5%,11µM*,-8%,-14%
COc1cc(C2Oc3cc(C4Oc5cc(O)cc(O)c5C(=O)C4O)ccc3OC2CO)ccc1O (configuration not stated),?,19%,-31%,50µM*,4%,-14%
CC(C)(C)NC(=O)CNc1nc(C(F)(F)F)nc2ccccc12,31%,/,/,/,/,/
COc1ccc(OC(=O)C(C)Oc2cccc(C)c2C)cc1 (configuration not stated),-15%,/,/,/,/,/
Cn1cc(S(=O)(=O)Nc2ccc(Oc3ccccc3)cc2)c(=O)n(C)c1=O,0%,13%,-13%,1%,-5%,-12%
NNC(=O)c1nn(-c2ccc(Cl)cc2)cc1O,4%,-4%,-23%,-15%,17µM*,-23%[11.4 µM]
O=C(c1ccoc1)N1CCCC(Nc2ccc(F)c(F)c2)C1 (configuration not stated),4%,29%,-12%,0%,-9%,-20%
O=C(O)C1CC1(c1ccccc1)c1ccccc1 (configuration not stated),-12%,54%,-2%,5%,-3%,-9%
COc1cc(-c2n[nH]c(=S)n2-c2cccc(C(F)(F)F)c2)cc(OC)c1OC,?,13%,5%,?,-22%,89µM*
CC(OC(=O)CCN=C1NS(=O)(=O)c2ccccc21)C(=O)c1ccccc1 (configuration not stated),2%,40%,-3%,?,-8%,-4%
Cc1ccc(-n2nc(C)c([C@@H]3C=C[C@@H](NC(=O)COCC(=O)O)C3)c2C)cc1Cl,10%[176 µM],/,/,/,/,/
COc1cc(/C=N/N2CCCCC2)cc([N+](=O)[O-])c1O,-3%,-21%,45µM*,50µM*,-13%,?
CC(N)=NCCCC(N)C(=O)O (configuration not stated),/,/,/,23%[12.7 µM],/,/
Cc1ccc(OCC(=O)NCc2ccco2)cc1C,-21%,3%,-35%,-40%[59 µM],-18%,-22%
COc1ccc(Cl)cc1N/C(N)=N/c1nc(C)cc(=O)[nH]1,8%,24%,-12%,20µM*,1%,?
Oc1c(I)cc(Cl)c2cccnc12,11µM*,4%,40µM*,35µM*,-24%,79µM*
Cc1ccc(C(=O)N2Cc3ccccc3CC2C(=O)O)cc1 (configuration not stated),-19%[57.4 µM],25%,-26%,35µM*,-6%,?
COc1ccc(COC(=O)c2[nH]c3c(c2C)C(=O)CC(c2ccc(OC)c(OC)c2)C3)cc1 (configuration not stated),2%,-3%,-4%,-31%[59 µM],/,-18%
CC(=O)Nc1cccc(NC(=O)CSc2ncc(-c3ccc(Cl)cc3)n2Cc2ccco2)c1,-30%,?,13µM*,13µM*,7.5µM*,?
Cc1ccccc1N(Cc1ccccc1F)S(C)(=O)=O,-1%,17%,-3%,15%[59 µM],-8%,-10%
O=C(NCc1ccc(Cl)cc1)C1CCN(S(=O)(=O)c2ccccc2)CC1,?,-18%,-7%,-6%,27µM*,-2%
CC(=O)N1CCN(S(=O)(=O)c2cccc(C(=O)OCC(=O)Nc3c(Cl)cccc3C(F)(F)F)c2)CC1,?,45%,/,/,4%,-2%
